Assay outcomes from PubChem BioAssay.
This is one part of a sample in which hits are shown more often than they occur.
PL biosyn Enam: blocks phospholipid synthesis in CHO cells, Enamine compounds | AID 1347385 | calls only at 10 µM | hit rate 0.4% among 20,000 | ZR-82 CHO cells, pyrene fatty acid UV survival, CellTiter Blue; peroxisome-deficient CHO-K1 mutant line; plus DGAT-1, DGAT-2 and ACAT inhibitors;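 active = cell survival signal 2 SD away from solvent-only control wells, confirmed on one or two retests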;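 note: 3 h compound exposure then viability read about one day after UV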
Calls only.

What do the screens show for `O=[N+]([O-])c1ccc(N=Nc2c(O)[nH]c3ccc(Br)cc23)cc1`?
PL biosyn Enam: active

Results for c1ccc2c(N=Nc3c4[nH]c5ccccc5nc-4c4ccccc34)cccc2c1 ?
PL biosyn Enam: inactive

Results for FC(F)(F)C(=NC1(C(Cl)(Cl)Cl)Oc2ccccc2O1)Nc1ccc(Cl)cn1 ?
PL biosyn Enam: inactive

Results for Nc1ncc(Cc2ccc(F)cc2)s1 ?
PL biosyn Enam: inactive

How did COCC(C)Nc1nc2c(s1)CCCC2 (stereo not drawn) do in these assays?
PL biosyn Enam: inactive

What do the screens show for `CC(C)NC(=S)N/N=C/C1=CCC2CC1C2(C)C` (stereo not drawn)?
PL biosyn Enam: active

Results for CC(C)(C)c1cc(C=Nc2cc(C(C)(C)C)cc(C(C)(C)C)c2O)c(O)c(C(C)(C)C)c1 ?
PL biosyn Enam: inactive

Results for Cc1cc(Sc2nc(N)ncc2[N+](=O)[O-])ncn1 ?
PL biosyn Enam: inactive

How did Clc1ccccc1/C=N/NC1=Nc2cccc3cccc1c23 do in these assays?
PL biosyn Enam: inactive

What do the screens show for `Cc1cc(C)c(C)c(S(=O)(=O)Nc2cc(C(F)(F)F)cc(C(F)(F)F)c2)c1C`?
PL biosyn Enam: inactive

What do the screens show for `O=[N+]([O-])c1ccc(Cl)c(S(=O)(=O)Nc2ccc(SC(F)F)cc2)c1`?
PL biosyn Enam: inactive

What do the screens show for `O=C(CC12CC3CC(CC(Br)(C3)C1)C2)NCC1CCCO1` (stereo not drawn)?
PL biosyn Enam: inactive

How did Cc1ccc(C(=O)C(C)Sc2nnc(-c3ccc4c(c3)OCO4)o2)cc1C (stereo not drawn) do in these assays?
PL biosyn Enam: inactive

What do the screens show for `c1ccc(NNC2=Nc3cccc4cccc2c34)cc1`?
PL biosyn Enam: active

What do the screens show for `CN(C)S(=O)(=O)c1ccc(Cl)c(N=Nc2sc(N)nc2-c2cc(F)ccc2F)c1`?
PL biosyn Enam: inactive

Results for CCCCn1nnnc1CN1C(=O)NC2(CCCCC2C)C1=O (stereo not drawn) ?
PL biosyn Enam: inactive

What do the screens show for `O=C1NC(=S)S/C1=C/c1cn(-c2ccccc2)nc1-c1cc2ccccc2oc1=O`?
PL biosyn Enam: inactive

Results for Brc1ccc(/C=N/NC2=Nc3cccc4cccc2c34)cc1 ?
PL biosyn Enam: inactive

Results for O=[N+]([O-])c1ccc(N=Nc2ccc(NCC(F)(F)C(F)F)cc2)c(Cl)c1 ?
PL biosyn Enam: active

How did O=C(c1ccco1)N1CCN(c2nc(CN3CCOCC3)nc3scc(-c4cccs4)c23)CC1 do in these assays?
PL biosyn Enam: inactive

How did O=[N+]([O-])c1cccc(-n2nncc2C23CC4CC(CC(C4)C2)C3)c1 do in these assays?
PL biosyn Enam: inactive

Results for Fc1ccc2c(c1)/C(=N\Nc1nc3ccccc3s1)CCS2 ?
PL biosyn Enam: active

Results for CCCc1cc(=O)[nH]c(SCc2nc3sc4c(c3c(=O)[nH]2)CCC(C)C4)n1 (stereo not drawn) ?
PL biosyn Enam: inactive

How did CCN(CC)S(=O)(=O)c1ccc(N/N=C2\CCSc3ccc(F)cc32)nc1 do in these assays?
PL biosyn Enam: inactive

How did CN(C)c1ccc(/C=C/c2ccc3ccccc3[n+]2C)cc1 do in these assays?
PL biosyn Enam: inactive

Results for NC(=O)NC(=O)C=P(c1ccccc1)(c1ccccc1)c1ccccc1 ?
PL biosyn Enam: inactive

How did CCc1sc(-c2nnc(CSc3nnnn3C3CCCC3)o2)cc1C do in these assays?
PL biosyn Enam: inactive

How did c1ccc(-c2nnc(CSc3nnc(-c4ccccc4)o3)o2)cc1 do in these assays?
PL biosyn Enam: inactive
